Bioassay records as filed in PubChem BioAssay.
NIH3T3 tox: Cytotoxic Profiling in NIH 3T3 Cell Line of Diverse Libraries Using Quantitative High-Throughput Screening | AID 1345082, 2018 | Potency, µM (titrated, usually from 96.7 µM), for the others: at the highest dose activity change, negative = cytotoxicity, hits mostly inhibitors | 94,000 compounds, 4.3% hits | NIH 3T3 viability, CellTiter-Glo ATP luminescence, 48-72 h; further: nearly all actives have a fitted effect of over 55% in size
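Cells were seeded at 400 per well, treated with pin-transferred compound, and kept 48 or 72 hr at 37 °C before CellTiter-Glo addition and luminescence imaging of cellular ATP.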
GPT2 inh: Primary qHTS assay for inhibitors of Glutamate pyruvate transaminase 2 (GPT2); Alanine aminotransferase 2 (Homo sapiens), Q8TD30; Recombinant GPT2, coupled pyruvate oxidase/HRP Amplex Red fluorescence; Potency, µM (titrated, usually from 57.7 µM), without a hit: at the highest dose activity change, negative = inhibition, usual class: inhibitors; 100,000 compounds, 0.25% hits; AID 1671188, 2021; further: nearly all actives have a fitted effect of over 60% in size
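Inhibition is scored from Amplex Red fluorescence generated when pyruvate oxidase and HRP act on pyruvate released by GPT2. Reactions contain 10ng/uL enzyme, 250uM a-KG and 2mM L-alanine and run 30 min at room temperature.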
NPR1 antag: Natriuretic polypeptide receptor (hNpr1) antagonism - Primary qHTS. AID 1347048, 2019. HEK293 hNpr1 GloSensor cGMP, ANP-stimulated luminescence. Potency, µM (top dose mostly 46.3 µM), inactives show at the top dose activity change, negative = inhibition, hits mostly inhibitors. 76,000 compounds, 1.6% hits. Atrial natriuretic peptide receptor 1 (Homo sapiens), P16066; calls by dose curve; further: nearly all actives have a fitted effect of over 60% in size
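HEK293 cells stably expressing human Npr1 and cGMP GloSensor pGS-40F, loaded 2 h with 2% GloSensor reagent, given compound 30 min at room temperature. Luminescence read before and 20 min after 0.1 nM hNppA.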
Luciferase inh: Firefly luciferase inhibition profiling of diverse chemical library using quantitative high-throughput screening; Luciferin 4-monooxygenase (Photinus pyralis), P08659; purified P. pyralis luciferase, luminescence, biochemical; Potency, µM (highest dose often 115 µM), hits mostly inhibitors; 76,000 compounds, 2.5% hits; AID 1347043, 2019; further: nearly all actives have a fitted effect of over 65% in size
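Purified 10nM P. pyralis luciferase with 10uM D-luciferin and 10uM ATP in 50mM Tris acetate pH 7.5, 10mM Mg acetate, 0.01% Tween-20, 0.05% BSA. qHTS titration; luminescence read by CCD imager.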
HEK293 tox: Cytotoxic Profiling in HEK 293 Cell Line of Diverse Libraries Using Quantitative High-Throughput Screening; AID 1345083, 2018; Potency, µM (top dose mostly 115 µM), inactives show at the highest dose activity change, negative = cytotoxicity, most hits filed as inhibitors; 94,000 compounds, 6.6% hits; HEK 293 viability, ATP luminescence (CellTiter-Glo), 48-72 h; further: nearly all actives have a fitted effect of over 60% in size
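HEK 293 cells at 250 cells/well were exposed to compounds by pintool transfer for 48 or 72 hr at 37 degree Celsius, 5% CO2. Viability was read as ATP-coupled luminescence with CellTiter-Glo after 10 min at room temperature.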
The depositor's hits bear a star; i = inactive; ? = inconclusive; . = not tested or not shown; [ ] = remark or other dose. A selection: hits, their analogues and other compounds. The true share with any hit is near 10%. Unless noted, the call rests on the fitted dose curve; in most records, active means well fitted curve in the direction sought with a large enough effect; inconclusive means small, poorly fitted or top-dose-only effect, or another doubt; inactive means no such curve, though single readings can be large; an effect the other way counts as inactive or inconclusive. On the % scale 0 is the no-effect control and ±100 the full control effect; potency means the concentration at half of the fitted maximal effect.

SMILES | NIH3T3 tox | GPT2 inh | NPR1 antag | Luciferase inh | HEK293 tox
COC(=O)[C@@H]1Cc2c([nH]c3ccccc23)[C@H]2C[C@@H](NCc3cccnc3)C[C@@H](c3ccc(C(F)(F)F)cc3)N21 | 28µM* | -2% | 2% | i | ?
Cc1ccc(-c2noc(C3CCCN3Cc3ccccc3)n2)nn1 (centres undefined) | -12% | 2% | -1% | i | ?
Cc1ccc(NC(=O)c2nc3sccn3c2-c2ccc(F)cc2)cc1 | ? | -12% | . | . | ?
COc1cc(CNC(=O)c2cccc3c2CCN3C(=O)C2CC2)cc(OC)c1 | -17% | i | -12% | i | 45µM*
Cc1noc(-c2ccn3c(CNC(=O)c4ccccn4)nnc3c2)n1 | -4% | -1% | -1% | i | -14%
COc1cccc(NC(=O)C2(C)COCc3cnc(Nc4ccccc4)nc32)c1 (centres undefined) | 79µM* | i | -20%[70.6 µM] | i | 100µM*
COc1ccccc1-c1cccc(CN2CCC(NC(=O)c3ccc(C)cc3)CC2)c1 | ? | 1% | . | . | 50µM*
COc1ccc(-c2cc(C[C@H]3CNCC[C@H]3CC(=O)NCc3ccccc3)no2)cc1 | 112µM* | 2%[88.5 µM] | -19%[70.6 µM] | i | 89µM*
Cc1noc(C)c1-c1cc2cc(C(C)C)oc2c(NC(C)C)n1 | 79µM* | -6%[88.5 µM] | -2%[70.6 µM] | i | 89µM*
COCC1CN(C)CC12CCN(Cc1ccc(OC)cc1)CC2 (centres undefined) | -27% | 0% | -4% | i | ?
O=C(NCCc1ccc(Cl)cc1)c1ccc2nnc(C3CCCC3)n2c1 | 35µM* | -4% | . | . | ?
CCc1nc2c(c(-c3ccc(OC)cc3)n1)CCN(C(=O)c1ccccc1F)CC2 | 40µM* | i | . | . | -19%
COc1ccccc1NC(=O)O[C@H]1COCCN(c2nc3ccccc3s2)C1 | ? | i | -8%[70.6 µM] | i | ?
CC(=O)N1CCC(NC[C@@H]2C=C(C)[C@H](Cc3nc4ccccc4[nH]3)C[C@H]2C(C)C)CC1 | 112µM* | i | -18%[70.6 µM] | i | 89µM*
O=C(NCc1cccc(Cl)c1)[C@@H]1CCCN1c1nccc(Nc2ccccc2Cl)n1 | ? | i | . | . | 35µM*
CN(Cc1cccnc1)Cc1nc(C2(O)CCN(Cc3ccc(F)cc3)CC2)cs1 | ? | 1%[88.5 µM] | ? | i | ?
COc1cc(=O)n2c(c1C(=O)Nc1cccc(C(C)C)c1)CCCC2 | i | i | 2% | i | 4%
O=C(COc1ccccc1)NCCn1cccc1-c1nc(-c2ccc3c(c2)OCO3)no1 | 2% | -28% | -18% | ? | -3%
O=Cc1cccc(-c2ccc(C(=O)O)o2)c1 | i | 0%[88.5 µM] | . | . | i
COc1ccc(NC(=O)O[C@@H]2CO[C@H]3[C@@H]2OC[C@@H]3NCc2ccc(-c3ccccc3)cc2)cc1 | ? | -15% | 5.6µM* | ? | 35µM*
COCCNc1cc(-c2cncc(C(=O)N3CCOCC3)n2)c2cc[nH]c2n1 | -22% | i | -2% | i | -1%
COc1ccc(NC(=O)c2cccc3c2CCN3C(=O)c2ccc(F)cc2)cc1 | -1% | -16% | 3% | i | 11%
CN1CCCCCCN(C(=O)Cc2cccc(F)c2)[C@H]2CCC[C@H]2C1=O | ? | 2% | 1% | i | -18%
c1ccc(CO[C@H]2COCCN(c3nc4ccccc4o3)C2)cc1 | -8%[138 µM] | 0%[88.5 µM] | -2%[70.6 µM] | i | -24%[172 µM]
